The values that follow come from PubChem BioAssay AID1566 (Sanford-Burnham Center for Chemical Genomics, 2009).

The campaign covered roughly 290,000 compounds. About 1,800 (0.62%) were called active. Cut-off read from the data, not from the text of the source: active = inhibition above about 50%; inactive = the rest. The entries come from a sample that favours actives as a whole.

The assay can be described thus: NOD2 signaling inhibitors, cell-based, luminescence, uHTS, HEK293 (AID 1566). As to conditions: HEK293 NOD2/NF-kB luciferase reporter, at 4 µM, active compounds read high. In general terms: A reporter such as luciferase makes a cellular process visible.
As for `O=C(Nc1ccc(C(=O)OC2CCCCC2)cc1)c1ccncc1`, the inhibition was 61.2% (active).

As for `CCOC(=O)C1CCCN(S(=O)(=O)c2ccc(OC)c3ccccc23)C1` (stereo not drawn), the inhibition was 8.9% (inactive).

In the case of `CCc1cc(=O)oc2cc(C)cc(OCC(=O)C(C)(C)C)c12`, the inhibition was 8.9% (inactive).

`COc1ccc(CCNc2oc(COc3ccc(F)cc3)nc2C#N)cc1`: the inhibition was -49.7% (inactive).

Regarding `O=C(CCCCn1c(=O)c2ccccc2n(CC(=O)Nc2ccccc2)c1=O)NCc1ccco1`, the inhibition was 3.3% (inactive).

Take `Cc1noc(C)c1C(=O)N1CCC2(CC1)Oc1ccc(F)cc1C(=O)C21CC(c2ccc(Cl)cc2)=NO1` (stereo not drawn): the inhibition was 13% (inactive).

In the case of `Cc1cc(NC(=O)CSc2nnc(CNC(=O)c3c(F)cccc3F)o2)no1`, the inhibition is -3.4% (inactive).

Take `O=C(NCCN1CCOCC1)c1ccc(Cl)c(Cl)c1`: the inhibition is -11.3% (inactive).

On to `O=C1C=C(c2ccccc2)C[C@H](c2cccs2)[C@H]1n1cnc([N+](=O)[O-])c1`, for which the inhibition was 3.4% (inactive).

For the molecule `COc1ccc(/C=C2\SC(=S)N(CCC(=O)NC3C=CS(=O)(=O)C3)C2=O)cc1` (stereo not drawn), the inhibition was 11.8% (inactive).

`CC1=C([N+](=O)[O-])C(c2ccccc2Cl)NC(=O)N1C` (stereo not drawn): the inhibition was 14.3% (inactive).

In the case of `Cc1cc(N2CCN(c3nc(-c4ccc([N+](=O)[O-])cc4)cs3)CC2)c2ccccc2n1`, the inhibition was 15.6% (inactive).

As for `CCCCOCC(O)CN1CCN(C(C)=O)CC1` (stereo not drawn), the inhibition was 10.9% (inactive).

Regarding `O=C(Nc1nc(-c2ccccc2)cs1)c1ccc(N2CCOCC2)c([N+](=O)[O-])c1`, the inhibition is 68.1% (active).

`CCC(=O)N1CCc2cc(S(=O)(=O)CCC(=O)NC(C)CC)ccc21` (stereo not drawn): the inhibition is 10.4% (inactive).

Turning to `CCc1nnc(NC(=O)c2ccc(S(=O)(=O)N3CCc4ccccc4C3)cc2)s1`, the inhibition is 25.4% (inactive).

With `O=C(Nc1nc2cc3c(cc2s1)OCCO3)c1cccc(N2C(=O)CCC2=O)c1`, the inhibition was -37.4% (inactive).

In the case of `C=CCn1c(C)cc(C(=O)COc2ccc(S(=O)(=O)N3CCCC3)cc2[N+](=O)[O-])c1C`, the inhibition was -1.6% (inactive).

For the molecule `COc1ccc(S(=O)(=O)N2CCN(CC(O)COc3ccc(C#N)cc3)CC2)cc1OC` (stereo not drawn), the inhibition was 1.5% (inactive).

In the case of `NC(=O)CC(NC(=O)Cc1ccc(Br)cc1)c1ccc(NCCN2CCOCC2)c([N+](=O)[O-])c1` (stereo not drawn), the inhibition was -1.2% (inactive).

Turning to `Cc1cc([N+](=O)[O-])ccc1NC(=O)C(C)N1CCN(c2ccccn2)CC1` (stereo not drawn), the inhibition was 12% (inactive).

Consider `Cc1cccc(C)c1NC(=S)NCc1ccncc1`, for which the inhibition was 7.5% (inactive).

With `O=C(Cc1ccccc1)NNC(=O)C1CC=CCC1` (stereo not drawn), the inhibition was 5.2% (inactive).

Regarding `O=C(NC1CCCCCC1)C(=S)NC1CCCCC1`, the inhibition is -56.5% (inactive).

Consider `COc1ccccc1OCc1nnc(SCC(=O)N2CCCCC2)o1`, for which the inhibition is -9.8% (inactive).

On to `CCCCCc1ccc(-c2ccc(/C=C/C(N)=O)cc2)nc1`, for which the inhibition was -57.2% (inactive).

Take `CCOc1ccc2[nH]c(=O)c(CN(CC3CCCN3CC)C(=O)NCc3ccccc3)cc2c1` (stereo not drawn): the inhibition was 13.6% (inactive).

`S=C(NCc1ccccc1)Nc1cccc2cnccc12`: the inhibition is 52.6% (active).

As for `O=C(NCCn1cccn1)c1ccc(OC2CCN(C(=O)C3CC3)CC2)cc1`, the inhibition was -27.2% (inactive).

For `O=C(NCC1OCCc2ccccc21)c1ccc(NC(=O)c2cccc(Br)c2)cc1` (stereo not drawn), the inhibition is 2.8% (inactive).

Turning to `CCN(CC)c1ccc(/C=N/N2CCN(Cc3ccccc3Cl)CC2)cc1`, the inhibition is 4.7% (inactive).

For `CCC(C)(C)c1ccc(OCCCC[n+]2ccccc2)c(C(C)(C)CC)c1`, the inhibition was 12% (inactive).

Regarding `Cc1ccc(-c2nc3n(n2)Cc2ccccc2-3)cc1`, the inhibition is -79.2% (inactive).

Consider `Cc1sc2ncnc(N3CCN(Cc4ccccc4)CC3)c2c1-c1ccccc1`, for which the inhibition is -9.7% (inactive).

For the molecule `O=C(COc1ccccc1)Nc1nc(-c2ccc(S(=O)(=O)N3CCOCC3)cc2)cs1`, the inhibition was 25.3% (inactive).

In the case of `O=[N+]([O-])c1ccc(-c2c(O)c3ccccc3c3nc4ccccc4nc23)cc1`, the inhibition was 58.6% (active).

Consider `COc1cccc(/C=N/Nc2ccc(C(=O)O)cc2)c1O`, for which the inhibition is 82.8% (active).

For the molecule `CCc1nc2ccccc2c(C(=O)OCC(=O)Nc2ccc(S(=O)(=O)N3CCOCC3)cc2)c1C`, the inhibition is -9% (inactive).

Take `CC(=O)Oc1cccc(N2C(=O)C3CC=CCC3C2=O)c1` (stereo not drawn): the inhibition is 2.7% (inactive).

`COc1ccc(/C=C(\NC(=O)c2ccc(OC)cc2)C(=O)N2CCCCC2)cc1`: the inhibition was -9.7% (inactive).

Turning to `COc1ccc(F)cc1CN1CCN(c2ncnc3scc(-c4ccccc4)c23)CC1`, the inhibition was 19.8% (inactive).

For `O=C(CN(Cc1cccs1)C(=O)CNS(=O)(=O)c1ccccc1)NC1CCCC1`, the inhibition is 9.3% (inactive).

With `O=C(c1ccc2c(=O)n(-c3ccccc3)c(=O)[nH]c2c1)N1CCN(c2ccc(F)cc2)CC1`, the inhibition was 14.2% (inactive).

For `Cc1ccc2oc(/N=C(\N)NC(=O)C3CC3)nc2c1`, the inhibition is 5.6% (inactive).

`Cc1cccc(NC(=O)CSc2ncnc3sc(C)c(C)c23)n1`: the inhibition was 36.5% (inactive).

Consider `CSc1nsc(SCC(=O)NCc2ccccc2)n1`, for which the inhibition was -5.3% (inactive).

For the molecule `Cc1nc(SCc2ccccc2)nc2c1CCC2`, the inhibition was -57.5% (inactive).

On to `O=C(CSc1nc2ccccc2s1)N/N=C/c1ccc(C(=O)O)cc1`, for which the inhibition was 12.9% (inactive).

In the case of `Cc1cccc(-n2cc(C(=O)O)c(=O)cc2C)c1`, the inhibition is 1.7% (inactive).

As to `Cc1ccc2nc(NC(=O)COC(=O)c3ccccn3)sc2c1`, the inhibition is -25.5% (inactive).

For `Cc1csc2c(N3CCN(C(=O)Nc4ccccc4)CC3)ncnc12`, the inhibition was 34.1% (inactive).

Take `CC(=O)Nc1ccc(S(=O)(=O)N2CCN(CC(=O)NC3CCCC3)CC2)cc1`: the inhibition was -8.9% (inactive).

For the molecule `CCOC(=O)c1nc2sc3c(c2c(=O)[nH]1)CCC(C)C3` (stereo not drawn), the inhibition is 45.5% (inactive).

For `C=CCn1c(C)cc(C2=NNC(=NCc3ccccc3)SC2)c1C`, the inhibition is -78% (inactive).

In the case of `Oc1ccc(N=Nc2ccc3c(c2)OCCO3)c2ncccc12`, the inhibition is -8.2% (inactive).

On to `COCCn1c(C)cc(C2=NNC(=NC3CC3)SC2)c1C`, for which the inhibition is 94% (active).

Consider `C=CCc1cccc2cc(C(=O)Nc3cccc(C(=O)O)c3)c(=O)oc12`, for which the inhibition was -0.7% (inactive).

Regarding `COc1ccccc1N1CCN(C(=O)c2sc3nc(C)nc(N4CCN(c5ccccn5)CC4)c3c2C)CC1`, the inhibition is 16% (inactive).

Usually inhibition stands for the change of the read-out against control, counted positive when it falls.
